Inhibition data for 40 molecules are collected here from ChEMBL document CHEMBL3433997, “St. Jude Leishmania screening dataset” (2016).

Structures are written as SMILES.

For the first assay, the target named is Solute carrier family 2, facilitated glucose transporter member 1 (Homo sapiens) (UniProt P11166). As to the kind of experiment: ST_JUDE_LEISH: Cytotoxicity at 2uM final concentration against transgenic Leishmania Mexicana promastigotes LmGLUT1 that are glucose transport deficient and complemented with the human glucose transporter GLUT1. Activity is measured by DNA content using SYBR green in vitro. The class given is functional.
Solute carrier family 2, facilitated glucose transporter member 1 (Homo sapiens), sequence (P11166 whole entry): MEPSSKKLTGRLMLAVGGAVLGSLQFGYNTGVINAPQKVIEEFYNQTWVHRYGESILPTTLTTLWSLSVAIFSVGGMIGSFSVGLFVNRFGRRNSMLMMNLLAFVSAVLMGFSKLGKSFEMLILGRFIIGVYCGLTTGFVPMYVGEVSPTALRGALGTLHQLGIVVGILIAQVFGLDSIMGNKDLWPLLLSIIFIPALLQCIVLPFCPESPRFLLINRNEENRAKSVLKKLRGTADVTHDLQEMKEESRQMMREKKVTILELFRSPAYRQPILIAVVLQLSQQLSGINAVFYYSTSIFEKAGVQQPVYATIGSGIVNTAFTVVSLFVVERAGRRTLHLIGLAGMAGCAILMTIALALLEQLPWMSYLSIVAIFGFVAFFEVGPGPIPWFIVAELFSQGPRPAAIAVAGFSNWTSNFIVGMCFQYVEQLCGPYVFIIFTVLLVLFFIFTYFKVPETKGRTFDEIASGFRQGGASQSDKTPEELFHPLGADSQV
Consider `CCCCCCN1CCC(NCc2ccc(OCCN3CCCC3)cc2)CC1`, for which the inhibition is -1.34%.
As to `COc1ccc2nccc([C@@H](O)CN3CCC(NCCOc4cc(C(F)(F)F)ccc4F)CC3)c2c1`, the inhibition was determined as 21.5%.
For `CN1CCCC(CN2CCN(Cc3ccc(-c4ccc(-c5nc6ccccc6[nH]5)s4)cc3)CC2)C1` (stereo not given), the inhibition worked out at 22.9%.
Still for that read-out and setting: then `COc1ccc2nccc([C@@H](O)CN3CCC(NC(=O)c4cccc(-c5cc(C)no5)c4)CC3)c2c1`, with 1.35%; and `CC(C)(C)c1ccc(CNC(=O)c2ccc(-c3nc4ccc(Cl)cc4[nH]3)cc2)cc1`, with 1.67%.
As for `COc1ccc2nc(N)nc(C)c2c1`, the inhibition amounted to 4.18%.
As for `COc1ccc(CCNc2nc(NCc3ccccc3)c3cc(OC)c(OC)cc3n2)cc1OC`, the inhibition stood at 5.66%.
Regarding `Cc1nn(C2CCS(=O)(=O)C2)c(C)c1C1Nc2ccccc2C(=O)N1Cc1ccc2c(c1)OCO2` (stereo not given), the inhibition was -0.66%.
Still for that read-out and setting: then `CC1(C)CC2CC(C)(CN2C(=O)c2cc(C(C)(C)C)nn2Cc2ccccc2)C1` (stereo not given), with 7.67%; and `Cc1cc(C(=O)NC2CCN(Cc3ccccc3)CC2)ccc1-c1nc2cc(Cl)c(Cl)cc2[nH]1`, with 3.63%; and `O=C(NCCCCN1CCC(c2nc3ccccc3s2)CC1)c1cc2ccccc2[nH]1`, with 3.02%.
For `Cc1cc(C(=O)NC2CCN(Cc3ccccc3)CC2)ccc1-c1nc2ccc(C(F)(F)F)cc2[nH]1`, the inhibition came to 3.67%.
On to `Cc1ccc(OCCCCONC(=O)c2ccccc2)cc1`, for which the inhibition was 0.84%.
Regarding `O=c1c2ccccc2[nH]c2cc(Cl)ccc12`, the inhibition came out at 5.11%.
On the same count and under the same terms, next, `O=C(CSc1nc(-c2ccccc2Cl)ns1)Nc1cccc(F)c1`: -0.07%.
Regarding `CCCCCNC(=N)N/N=C/c1c[nH]c2ccc(OC)cc12`, the inhibition was found to be 1.71%.
`Cc1cccc2nc(-c3ccc(-c4cccc(NC(=O)Cc5c[nH]cn5)c4)cc3)[nH]c12`: the inhibition was determined as 1.52%.
Regarding `O=C(NC1CCCCN(Cc2ccccc2O)C1)c1ccc(Cl)c(Cl)c1` (stereo not given), the inhibition came out at 7.63%.
Same read-out and setting: next, `O=C(NCCCNc1ccnc2cc(Cl)ccc12)c1ccccc1F`: 4.12%; `CC(=O)Nc1nc(C(=O)Nc2cccc(-c3cccc(-c4nc5cc(F)ccc5[nH]4)c3)c2)cs1`: 2.3%.
The same measure, in the same setting: then `Cc1cc(Nc2ncc(C#N)c(Nc3ccccc3C(N)=O)n2)ccc1N1CCN(C)CC1`, with 79.2%; and `CC(C)c1cc(Oc2c(I)cc(CCNCc3ccccc3)cc2I)ccc1O`, with 0.46%.
`COc1cc(NC(=O)c2nn(CCCN3CCC(N4CCCC4)CC3)cc2-c2ccc(Cl)c(Cl)c2)cc(OC)c1OC`: the inhibition was 1.76%.
Consider `Cc1cc(NC(=O)c2cccs2)ccc1OC1CCN(Cc2ccc(F)cc2)C1` (stereo not given), for which the inhibition amounted to 0.09%.
Turning to `CCCCc1ccc2ncc(C(=O)OCC)c(O)c2c1`, the inhibition was -1.09%.
The same measure, in the same setting: next, `COc1ccc(C=NN=c2cc(C)[nH]c3ccccc23)c(OC)c1`: 54.4%.
Turning to `CCOc1ccc(C(C)NC(=O)c2cc(Cl)ccc2OC)cc1OCC` (stereo not given), the inhibition was -0.81%.
For the molecule `CCNc1cc(C(=O)N[C@@H](Cc2ccccc2)[C@H](O)CNC2(C(C)C)CCC2)cc(N2CCCCS2(=O)=O)c1`, the inhibition was -0.22%.
In the case of `COc1ccc(-c2cc(C(=O)N3CCc4ccccc43)c3ccccc3n2)cc1OC`, the inhibition was -0.76%.
On to `COC(=O)CC[C@H](NC(=O)[C@H](C)NC(=O)OC(C)(C)C)C(=O)OC`, for which the inhibition worked out at 4.67%.
`CNC(=O)c1cnc(Nc2ccc(OCC(O)CN(C)C)cc2)nc1Nc1cccc(OC(C)C)c1` (stereo not given): the inhibition was found to be 2.84%.
Same read-out and setting: then `OC(CNc1cccc(Cl)c1)Cn1c2ccc(Cl)cc2c2cc(Cl)ccc21` (stereo not given), with 3.75%.
In the case of `Nc1nc(N)c2c(Sc3ccccc3)cccc2n1`, the inhibition is 3.38%.
With `CC[C@H](C)CNC(=O)c1cncc(-c2cccc(CN3CCC(N4CCCC4)CC3)c2)c1`, the inhibition was -3.12%.
On the same count and under the same terms, next, `COc1cccc(CN2CCC3(CC2)CN(C(=O)Nc2ccc(Cl)c(Cl)c2)C3)c1`: 2.87%; `CCCc1cc(Cc2cnc(N)nc2N)cc(CCC)c1OCCCCC(=O)OC`: 3.01%.
With `CCCCCN1CCCC1CNS(=O)(=O)c1cccc(C(=O)Nc2cccc(C(F)(F)F)c2)c1` (stereo not given), the inhibition was 6.45%.
On the same count and under the same terms, then `COc1cccc(C(=O)NC(NC(=S)Nc2ccc(OC)cc2[N+](=O)[O-])C(Cl)(Cl)Cl)c1` (stereo not given), with -1.36%.
As for `Cc1ccc(-n2c(Sc3ncnc4sccc34)nnc2N2CCCC2)cc1`, the inhibition was 2.72%.
Same read-out and setting: then `CCC1CN2CCc3c([nH]c4ccccc34)C2CC1CC1=NCCc2c1[nH]c1ccccc21` (stereo not given), with 1.78%.

The next assay addresses Hexose transporter 1 (Plasmodium falciparum) (UniProt O97467). As to the kind of experiment: ST_JUDE_LEISH: Cytotoxicity at 2uM final concentration against transgenic Leishmania Mexicana promastigotes LmPfHT that are glucose transport deficient and complemented with the Plasmodium falciparum hexose transporter. Activity is measured by DNA content using SYBR green in vitro. It is filed as functional.
Regarding `CCCCCCN1CCC(NCc2ccc(OCCN3CCCC3)cc2)CC1`, the inhibition was -0.02%.
The same measure, in the same setting: next, `COc1ccc2nccc([C@@H](O)CN3CCC(NCCOc4cc(C(F)(F)F)ccc4F)CC3)c2c1`: 33.3%.
On to `CN1CCCC(CN2CCN(Cc3ccc(-c4ccc(-c5nc6ccccc6[nH]5)s4)cc3)CC2)C1` (stereo not given), for which the inhibition was 34.8%.
Still for that read-out and setting: then `COc1ccc2nccc([C@@H](O)CN3CCC(NC(=O)c4cccc(-c5cc(C)no5)c4)CC3)c2c1`, with 0.14%; and `CC(C)(C)c1ccc(CNC(=O)c2ccc(-c3nc4ccc(Cl)cc4[nH]3)cc2)cc1`, with 1.77%; and `COc1ccc2nc(N)nc(C)c2c1`, with 2.86%.
On to `COc1ccc(CCNc2nc(NCc3ccccc3)c3cc(OC)c(OC)cc3n2)cc1OC`, for which the inhibition stood at 8.24%.
For the molecule `Cc1nn(C2CCS(=O)(=O)C2)c(C)c1C1Nc2ccccc2C(=O)N1Cc1ccc2c(c1)OCO2` (stereo not given), the inhibition is -0.19%.
On the same count and under the same terms, next, `CC1(C)CC2CC(C)(CN2C(=O)c2cc(C(C)(C)C)nn2Cc2ccccc2)C1` (stereo not given): 7.75%; `Cc1cc(C(=O)NC2CCN(Cc3ccccc3)CC2)ccc1-c1nc2cc(Cl)c(Cl)cc2[nH]1`: -0.19%; `O=C(NCCCCN1CCC(c2nc3ccccc3s2)CC1)c1cc2ccccc2[nH]1`: 0.13%.
Same read-out and setting: next, `Cc1cc(C(=O)NC2CCN(Cc3ccccc3)CC2)ccc1-c1nc2ccc(C(F)(F)F)cc2[nH]1`: 2.1%; `Cc1ccc(OCCCCONC(=O)c2ccccc2)cc1`: -1.51%; `O=c1c2ccccc2[nH]c2cc(Cl)ccc12`: 7.05%.
On to `O=C(CSc1nc(-c2ccccc2Cl)ns1)Nc1cccc(F)c1`, for which the inhibition is -0.93%.
On the same count and under the same terms, next, `CCCCCNC(=N)N/N=C/c1c[nH]c2ccc(OC)cc12`: 3.63%.
In the case of `Cc1cccc2nc(-c3ccc(-c4cccc(NC(=O)Cc5c[nH]cn5)c4)cc3)[nH]c12`, the inhibition was 3.26%.
As for `O=C(NC1CCCCN(Cc2ccccc2O)C1)c1ccc(Cl)c(Cl)c1` (stereo not given), the inhibition amounted to 5.13%.
As for `O=C(NCCCNc1ccnc2cc(Cl)ccc12)c1ccccc1F`, the inhibition amounted to 3.35%.
As for `CC(=O)Nc1nc(C(=O)Nc2cccc(-c3cccc(-c4nc5cc(F)ccc5[nH]4)c3)c2)cs1`, the inhibition came to 3.28%.
As to `Cc1cc(Nc2ncc(C#N)c(Nc3ccccc3C(N)=O)n2)ccc1N1CCN(C)CC1`, the inhibition was found to be 78.8%.
As to `CC(C)c1cc(Oc2c(I)cc(CCNCc3ccccc3)cc2I)ccc1O`, the inhibition stood at 1.39%.
Turning to `COc1cc(NC(=O)c2nn(CCCN3CCC(N4CCCC4)CC3)cc2-c2ccc(Cl)c(Cl)c2)cc(OC)c1OC`, the inhibition worked out at 2.09%.
Regarding `Cc1cc(NC(=O)c2cccs2)ccc1OC1CCN(Cc2ccc(F)cc2)C1` (stereo not given), the inhibition was 0.19%.
Regarding `CCCCc1ccc2ncc(C(=O)OCC)c(O)c2c1`, the inhibition is -0.73%.
`COc1ccc(C=NN=c2cc(C)[nH]c3ccccc23)c(OC)c1`: the inhibition was determined as 66%.
Still for that read-out and setting: then `CCOc1ccc(C(C)NC(=O)c2cc(Cl)ccc2OC)cc1OCC` (stereo not given), with 0.16%; and `CCNc1cc(C(=O)N[C@@H](Cc2ccccc2)[C@H](O)CNC2(C(C)C)CCC2)cc(N2CCCCS2(=O)=O)c1`, with 0.75%.
As to `COc1ccc(-c2cc(C(=O)N3CCc4ccccc43)c3ccccc3n2)cc1OC`, the inhibition amounted to 1.24%.
Same read-out and setting: then `COC(=O)CC[C@H](NC(=O)[C@H](C)NC(=O)OC(C)(C)C)C(=O)OC`, with 0.48%.
The same measure, in the same setting: then `CNC(=O)c1cnc(Nc2ccc(OCC(O)CN(C)C)cc2)nc1Nc1cccc(OC(C)C)c1` (stereo not given), with -0.45%; and `OC(CNc1cccc(Cl)c1)Cn1c2ccc(Cl)cc2c2cc(Cl)ccc21` (stereo not given), with 1.59%; and `Nc1nc(N)c2c(Sc3ccccc3)cccc2n1`, with 3.48%.
As for `CC[C@H](C)CNC(=O)c1cncc(-c2cccc(CN3CCC(N4CCCC4)CC3)c2)c1`, the inhibition was determined as 2.1%.
`COc1cccc(CN2CCC3(CC2)CN(C(=O)Nc2ccc(Cl)c(Cl)c2)C3)c1`: the inhibition was 3.53%.
On the same count and under the same terms, next, `CCCc1cc(Cc2cnc(N)nc2N)cc(CCC)c1OCCCCC(=O)OC`: 0.4%; `CCCCCN1CCCC1CNS(=O)(=O)c1cccc(C(=O)Nc2cccc(C(F)(F)F)c2)c1` (stereo not given): 6.76%.
On to `COc1cccc(C(=O)NC(NC(=S)Nc2ccc(OC)cc2[N+](=O)[O-])C(Cl)(Cl)Cl)c1` (stereo not given), for which the inhibition amounted to 0.44%.
`Cc1ccc(-n2c(Sc3ncnc4sccc34)nnc2N2CCCC2)cc1`: the inhibition was 2.48%.
Regarding `CCC1CN2CCc3c([nH]c4ccccc34)C2CC1CC1=NCCc2c1[nH]c1ccccc21` (stereo not given), the inhibition amounted to 3.33%.
